# Results reported in PubChem BioAssay (NCI).
# About 83,000 compounds went through this panel and 20% of them were active in at least one assay; those are over-represented in the sample as a whole.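 Interpretation: 100, growth as untreated; towards 0, rising growth inhibition; 0, no net growth; 0 to -100, cell death. Compounds scoring below 10 were considered active.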 A number with no mark means an inactive call. Active and inactive are the calls of the source.
# System: HL-60(TB) leukemia
# Assay: NCI-60 one-dose screen, 48 h (100 = growth as untreated, 0 = no growth, -100 = all killed)
# Conditions: 10 µM unless noted
row,Compound,growth
1,O=[N+]([O-])c1ccc(-c2cc3c(Nc4ccc(OCc5cccc(Cl)c5)c(Cl)c4)ncnc3s2)cc1,44.2%
2,O=C(Nc1nccs1)c1noc2ccccc12,95%
3,CCCCC1COc2cccc3c2N1C=C/C3=C\C(=O)n1ccc2ccccc21 (stereo not given),58%
4,NC1(N2SC(S)=C3CCCC=C32)CCCCC1,89.6%
5,CCOC(=O)c1cc(/C=C/c2ccc(Cl)cc2Cl)on1,74.2%
6,CCCCSc1ccc2nc(-c3ccc(OCCCN=C(N)N)cc3)cn2c1,41.1%
7,Cc1ccc(-c2nc(/C=C3/C(=O)Nc4ccc(F)cc43)c3ccccn23)cc1,110%
8,COc1cc(-c2nn(-c3cccc(NC(=O)NCCNS(=O)(=O)c4ccc(Cl)cc4)c3)cc2-c2ccncc2)ccc1Cl,1.37% (active)
9,COc1cc2c3c(n(C)c(=O)c2cc1OC)-c1cc2c(cc1C3=O)OCO2,73.6%
10,CCn1c(-c2cc3c([nH]c4ccccc43)c(-c3cccc(O)c3)n2)n[nH]c1=S,4.16% (active)
11,CSCC[C@@H]1C(=O)N(C)[C@H](C(C)(C)C)N1C(=O)c1ccccc1,110%
12,COc1cc(/C=N\NC(=O)CN2CCN(c3cc4c(cc3F)c(=O)c(C(=O)N/N=C/c3ccc(O)c(OC)c3)cn4C3CC3)CC2)ccc1O,75.4%
13,COc1cc(-c2nc(-c3nc4cc(C(=O)c5ccccc5)ccc4[nH]3)cc3c2[nH]c2ccccc23)cc(OC)c1OC,89.7%
14,COC(=O)CNS(=O)(=O)c1ccc2c(c1)Cc1cc(S(=O)(=O)NCC(=O)OC)ccc1-2,98.5%
15,COc1cc2oc(-c3cccc(NC(=O)c4ccc5c(c4)OCO5)c3)cc(=O)c2c(OC)c1OC,34.6%
16,O=C1C=C(Cl)C(=O)c2ccccc21,57.3%
17,CCCCCCNC(=O)Oc1ccc(/C(=C(\C)c2ccc(Cl)cc2)c2ccc(OCCCN(C)C)cc2)cc1,62.9%
18,Cc1ccc(S(=O)(=O)Oc2ccc3sc4cccc(NCCN(C)C)c4c(=O)c3c2)cc1,-64% (active)
19,C=C(C)[C@@H]1CC[C@]2(C(=O)Nc3ccccn3)CC[C@]3(C)[C@H](CC[C@@H]4[C@@]5(C)CCCNC(C)(C)[C@@H]5CC[C@]43C)[C@@H]12,-38.1% (active)
20,O=C(CCN1C(=O)/C(=C/c2ccc(Cl)cc2)SC1=S)NCCCN1CCOCC1,98.9%

row,Compound,growth
1,Clc1cccc(Cl)c1Nc1ccc2nnc(-c3ccncc3)n2n1,88.7%
2,O=C(CN1CCN(C(=O)c2ccccc2)CC1)Nc1ccccc1SCc1ccccc1,80.5%
3,CCOc1ccc(-n2c(-c3cc(OC)c(OC)c(OC)c3)nnc2-c2ccc(OC)cc2N)cc1,28.5%
4,Cc1ccc(-c2nc(N3CCN(C(=O)c4ccc(OC(F)(F)F)cc4)CC3)c3ccccc3n2)cc1,97.5%
5,NS(=O)(=O)c1ccc(C(=O)N=Nc2c(O)[nH]c3ccc(Cl)cc23)cc1,102%
6,CC1=CN2C(=O)C3C4=C(CCCC4)SC3N=C2CN1c1c(C)cccc1C (stereo not given),-9.4% (active)
7,CCOC(=O)C(=Cc1ccccc1[N+](=O)[O-])C(=O)OCC,-26.5% (active)
8,C=CCOC1=CC(=O)c2ccccc2C1=O,41.6%
9,COc1ccc(C(=O)/C=C/c2ccc(N3CCCCC3)cc2)cc1OC,78.9%
10,COC(=O)c1cc(O)c2cc3c(cc2c1-c1cc(OC)c(OC)c(OC)c1)OCO3,5.92% (active)
11,O=C(Nc1cccc(Oc2nnc(Cl)c3ccccc23)c1)Nc1ccc(Cl)c(C(F)(F)F)c1,-16.7% (active)
12,CC1(C)O[C@H]2OC3CCC(=O)CC3(O)[C@H]2O1 (stereo not given in full),102%
13,N=c1ccc2nc3ccc(N)cc3sc-2c1,0.816% (active)
14,COc1cc(-c2nc3sccn3c2-c2ccnc(NCCNS(=O)(=O)c3ccc(Cl)cc3)n2)ccc1F,9.59% (active)
15,CS(=O)(=O)Nc1cc(-c2ccc3ncnc(Nc4ccc5c(cnn5Cc5ccc(F)cc5)c4)c3c2)cnc1Cl,23%
16,NC(N)=N/N=C/c1ccc([N+](=O)[O-])o1,76.1%
17,CCNC(=O)OCCc1c2ccccc2nc2ccccc12,95.1%
18,COc1ccc(C2CC(c3ccc4ccccc4c3)=NN2c2nc(O)c(C3=c4cc(Cl)ccc4=NC3=O)s2)cc1 (stereo not given),-6.68% (active)
19,COC(=O)CCCCCn1c2ccccc2c2c3c(c4c5ccccc5[nH]c4c21)C(=O)N(O)C3=O,19.1%
20,Fc1ccc(-c2nnc(/C=C/c3cn(-c4ccccc4)nc3-c3ccccc3)o2)cc1,94.2%
